Experiments:
Experiment in all cases: PBM binding z-score (relative to random genomic background probes); higher = stronger binding; sequences stand for … in GC…GCGATTGACAGCGTAGAATGAAGG
[1] = tested on: FXR:RXRa (NR concentration 270 nM, RXRa partner concentration 90 nM)
How it was run: (§1)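 Antibodies against each partner of ligand-free nuclear receptor dimers (one per run) detected binding on custom Agilent 4×180K protein-binding microarrays after 1 h incubation. The double-stranded probes had 34-nt variable regions carrying direct-repeat seeds, single-nucleotide variants, half-site ablations and random human genomic background sequences. Binding z-scores, from regression-normalized fluorescence, use the random background probes as reference.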

[2] = tested on: LXRa:RXRa (NR concentration 270 nM, RXRa partner concentration 90 nM)
How it was run: as §1

[3] = tested on: LXRa homodimer (NR concentration 270 nM)
How it was run: as §1

[4] = tested on: LXRb:RXRa (NR concentration 270 nM, RXRa partner concentration 90 nM)
How it was run: as §1

[5] = tested on: LXRb homodimer (NR concentration 270 nM)
How it was run: as §1

[6] = tested on: PPARa:RXRa (NR concentration 270 nM, RXRa partner concentration 90 nM)
How it was run: as §1

[7] = tested on: PPARg:RXRa (NR concentration 180 nM, RXRa partner concentration 90 nM)
How it was run: as §1

[8] = tested on: PPARg:RXRa 270nM:90nM, anti-RXR (NR concentration 270 nM, RXRa partner concentration 90 nM)
How it was run: as §1

[9] = tested on: PPARg:RXRa 30nM:10nM, anti-RXR (NR concentration 30 nM, RXRa partner concentration 10 nM)
How it was run: as §1

[10] = tested on: PPARg:RXRa 90nM:30nM, anti-RXR (NR concentration 90 nM, RXRa partner concentration 30 nM)
How it was run: as §1

[11] = tested on: PPARg:RXRa DBDmut IVT, anti-RXR (DBD mutation: RXRa K156A/R161A, NR concentration 270 nM, RXRa partner concentration 90 nM)
How it was run: as §1

[12] = tested on: PPARg:RXRa IVT, anti-PPARg (NR concentration 270 nM, RXRa partner concentration 90 nM)
How it was run: as §1

[13] = tested on: PPARg DBDmut:RXRa IVT, anti-PPARg (DBD mutation: PPARg1 K132A/R137A, NR concentration 270 nM, RXRa partner concentration 90 nM)
How it was run: as §1

[14] = tested on: PPARg DBDmut IVT, anti-PPARg (DBD mutation: PPARg1 K132A/R137A, NR concentration 270 nM)
How it was run: as §1

[15] = tested on: PPARg homodimer (NR concentration 180 nM)
How it was run: as §1

[16] = tested on: PXR:RXRa (NR concentration 270 nM, RXRa partner concentration 90 nM)
How it was run: as §1

[17] = tested on: PXR homodimer (NR concentration 270 nM)
How it was run: as §1

[18] = tested on: RARa:RXR (NR concentration 270 nM, RXRa partner concentration 90 nM)
How it was run: as §1

[19] = tested on: RARa homodimer (NR concentration 270 nM)
How it was run: as §1

[20] = tested on: RARb:RXRa (NR concentration 270 nM, RXRa partner concentration 90 nM)
How it was run: as §1

| Sequence | PBM binding z-score [1] | PBM binding z-score [2] | PBM binding z-score [3] | PBM binding z-score [4] | PBM binding z-score [5] | PBM binding z-score [6] | PBM binding z-score [7] | PBM binding z-score [8] | PBM binding z-score [9] | PBM binding z-score [10] | PBM binding z-score [11] | PBM binding z-score [12] | PBM binding z-score [13] | PBM binding z-score [14] | PBM binding z-score [15] | PBM binding z-score [16] | PBM binding z-score [17] | PBM binding z-score [18] | PBM binding z-score [19] | PBM binding z-score [20] |
| --- | --- | --- | --- | --- | --- | --- | --- | --- | --- | --- | --- | --- | --- | --- | --- | --- | --- | --- | --- | --- |
| CCTACTAGGCCATTCAGAGGTCATTGATCATATG | 3.52 | 4.52 | 7.03 | 4.15 | 1.58 | 4.04 | 3.11 | 3.87 | 1.41 | 3.08 | 5.98 | 5.01 | 1.66 | 0.481 | 2.94 | 4.79 | 3.44 | 4.84 | 1.44 | 3.45 |
| AGAATGAGGTTATTAAGATCAGGGATTTGCGGTC | 1.64 | 1.59 | 0.335 | 1.29 | 0.376 | 2.39 | 1.5 | 1.92 | 0.623 | 1.21 | 3.56 | 2.51 | 1.03 | 0.211 | 0.911 | 1.23 | 0.655 | 1.64 | 0.863 | 1.37 |
| GCGGACAGGTGAAACGCAGGTAACTCAGGGTGGC | -0.363 | -0.0756 | -0.541 | -0.243 | -1.43 | 0.799 | 0.338 | -0.205 | -1.01 | -0.756 | 1.08 | 0.64 | -0.773 | -1.81 | -0.69 | -0.362 | -0.597 | 0.177 | -1.07 | 0.934 |
| TCATATACGTAAATGCTAGGTGAAAGTCCGATCT | 0.742 | 0.449 | 0.327 | 0.861 | 0.278 | 0.771 | 0.633 | 2.14 | 3.51 | 2.66 | 2.16 | 0.926 | 0.89 | 1.72 | 0.664 | 0.565 | 0.25 | 0.743 | 0.987 | 0.357 |
| CGTCCAAGGTCAAAGGACAGTGAAGAGATGACGG | 6.9 | 5.32 | 0.749 | 3.74 | 1.13 | 5.6 | 5.59 | 5.73 | 2.46 | 4.8 | 2.81 | 3.71 | 1.49 | 0.353 | 2.89 | 3.74 | 0.957 | 4.39 | 0.706 | 5.21 |
| CCTACTGGGCCAACAGGTCATTGATATCAACGTT | 1.42 | 1.52 | 1.37 | 1.98 | -0.204 | 3.21 | 4.01 | 4.41 | 2.65 | 4.24 | 4.64 | 4.84 | 0.0699 | 0.305 | 1.23 | 1.92 | 0.325 | 2.13 | -0.373 | 2.12 |
| ATATGTAGGTTAAGGGTAATTCAGGTTGGTTCGC | 1.39 | 2.14 | 1.04 | 1.72 | 0.767 | 4.6 | 8.65 | 7.77 | 8.77 | 8.33 | 7.67 | 7.16 | 1.52 | 1.87 | 2.15 | 1.74 | 1.44 | 1.63 | 2.31 | 1.69 |
| CGAACGAGGGCATGAGTGGATAGCAAATGCCGAT | 0.364 | 0.334 | -0.533 | 0.059 | -0.983 | 1.22 | 1.27 | 0.947 | 0.0449 | 0.449 | 2.74 | 1.85 | -0.478 | -0.831 | -0.474 | 0.213 | -0.305 | 0.373 | -0.274 | 1.91 |
| CCTGCTAGGTCATGGTCAGTTAATCTACAGTATG | 3.84 | 2.66 | 0.0744 | 1.97 | -0.163 | 3.48 | 2.31 | 2.88 | 0.868 | 2.13 | 4.72 | 3.92 | 0.767 | 0.558 | 1.63 | 2.31 | -0.286 | 2.62 | 0.426 | 3.96 |
| AGAATGAGGTTATAAAGATCAGGGAATTGCGGTC | 1.45 | 1.31 | 0.315 | 1.17 | 0.00236 | 2.65 | 1.58 | 2 | 0.752 | 1.52 | 2.13 | 2.04 | 0.947 | 0.696 | 1.14 | 1.2 | 0.572 | 1.58 | 0.211 | 1.32 |
| GCTAGTTGGTCAGTAAAAGGTCAGACACCGGTCG | 1.99 | 3.15 | 2.83 | 2.74 | 0.106 | 3.24 | 1.79 | 3.25 | 1.03 | 2.7 | 0.754 | 1.67 | -0.192 | 0.136 | 3.21 | 3.35 | 0.554 | 4.17 | 0.966 | 3.71 |
| CGAACTACGTCAGAACAGGACAGTGAAGGATGAT | -0.457 | -0.582 | -0.294 | -1.05 | -0.438 | -0.716 | 0.632 | -0.752 | -0.147 | -0.37 | -0.549 | -0.508 | 0.627 | 0.733 | 0.0908 | -0.524 | -0.0465 | -0.592 | -0.0605 | -0.283 |
| ATATGTAGTTTACATCCGGGTCATTCAGGCTATG | 1.49 | 2.34 | 1.08 | 2.31 | 1.04 | 2.59 | 1.19 | 1.19 | 0.609 | 1.53 | 1.36 | 2.27 | 1.09 | 1.65 | 1.01 | 2.91 | 3.16 | 2.85 | 0.262 | 1.51 |
| CATACTGGGCCAAAAAGGTCATTGATGCCGATAA | 3.78 | 4.56 | 3.26 | 4.16 | 0.973 | 4.63 | 2.82 | 3.82 | 1.24 | 3.11 | 3.46 | 3.71 | 0.731 | 0.232 | 2.9 | 4.68 | 3.77 | 5.06 | 2.12 | 3.82 |

— the supplement of paper PMC6555819
